Assay results published in PubChem BioAssay.
Active and inactive are the calls of the source. Rule as the data show it, unless noted: active = inhibition above about 30%; inactive = the rest.

Columns and labels:
[1] = reduced viability of SK-BR-3 breast cancer cells – cell-based, 24 h, human, pilot screen (AID 572;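 active = viability at or below 10% of carrier control in both of two separate runs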;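 also: compound exposure lasted between 18 and 24 h rather than exactly 24 h; 100% = carrier-treated control wells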); conditions: SK-BR-3 viability, CellTiter-Glo luminescence, at 10 µM, stronger effect = lower value
[2] = HUVEC growth inhibition – cell-based, human, primary screen (AID 575;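 active = viability at or below 30% in both replicate assays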;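 also: 100% = median of untreated cell wells with 0.1% DMSO on each plate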); conditions: HUVEC proliferation, CellTiter-Glo luminescence, 72 h; at 10 µM; stronger effect = lower value
[3] = MRP1 drug-resistance reversers in H69AR cells – cell-based, doxorubicin co-treatment, pilot screen (AID 601;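 active = viability loss from added drug above about 55%, and viability with drug at most 40%, in both replicates, limit read from the data, passing the limit was not always enough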); conditions: CellTiter-Glo, 72 h, at 10 µM; for differential viability (reversal): stronger effect = higher value
[4] = yeast transport mutant growth inhibition pilot in 384-well plates, post-Golgi transport modulator project (AID 636; in the data active = inhibition above about 31%); conditions: absorbance 615 nm, about 18 h, stronger effect = higher value
[5] = growth suppression of yeast trafficking mutant, preliminary HTS, modulators of trafficking downstream of Golgi apparatus project, 1536-format plate, OD 615 nm (AID 637); conditions: yeast transport mutant growth, absorbance 615 nm, 18 h; stronger effect = higher value
[6] = H69AR cell proliferation blockers – human, duplicate replicates, primary screen (AID 580;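 active = viability at or under a set limit in both replicates, limit being median viability minus 3 SD, cut at about 48% in these data, passing the limit was not always enough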;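 also: 100% = mean luminescence of untreated wells and 0% = no signal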); conditions: H69AR lung tumor cells viability, ATP luminescence, 72 h; at 10 µM; stronger effect = lower value
[7] = H69AR cells + 2 uM doxorubicin, measured here: viability with 2 uM doxorubicin, stronger effect = lower value
[8] = H69AR cells, compound alone cytotoxicity

| Compound | viability [1] | viability [2] | differential viability (reversal) ([3]; H69AR cells + 2 uM doxorubicin) | viability [3, 7] | viability [3, 8] | inhibition [4] | inhibition [5] | viability [6] |
| --- | --- | --- | --- | --- | --- | --- | --- | --- |
| COC(=O)c1[nH]c2ccc(C)cc2c1NC(=O)CN1CCCC(C)(C)C1 | 125% (inactive) | 77.6% (inactive) | -3% (inactive) | 42.2% | 39.1% | -5.87% (inactive) | 4.91% (inactive) |  |
| O=C(Cn1c(=O)oc2ccccc21)Nc1ccc(S(=O)(=O)N2CCCCC2)cc1 | 106% (inactive) | 89.2% (inactive) | 5.17% (inactive) | 59.9% | 65.1% | 1.92% (inactive) | -2.58% (inactive) |  |
| COc1ccc2cc(C(c3nnnn3C(C)(C)C)N3CCc4ccccc4C3)c(=O)[nH]c2c1 (stereo not drawn) | 81% (inactive) | 48.3% (inactive) | 26% (inactive) | 23.1% | 49.1% | -5.33% (inactive) | -2.36% (inactive) |  |
| COc1ccccc1C(=O)NCC(c1cccnc1)N(C)C (stereo not drawn) | 108% (inactive) | 96% (inactive) |  |  |  | -7.12% (inactive) | -1.27% (inactive) |  |
| CCn1c(=N)n(CC(=O)c2ccco2)c2ccccc21 | 95% (inactive) | 95.5% (inactive) | -38.3% (inactive) | 73.2% | 34.9% | -5.2% (inactive) | -4% (inactive) |  |
| N#Cc1cc2ccc(N3CCOCC3)cc2cc1C#N | 85% (inactive) | 4.27% (active) | -33.5% (inactive) | 76.9% | 43.4% | -0.91% (inactive) | -3% (inactive) |  |
| COC1=CC(=O)CC(C)C12Oc1c(Cl)c(OC)cc(OC)c1C2=O (stereo not drawn) | 100% (inactive) | 62.8% (inactive) | -31.8% (inactive) | 50% | 18.1% | -2.99% (inactive) | -5.67% (inactive) |  |
| CC(=O)O[C@@]12CO[C@@H]1C[C@H](O)[C@@]1(C)C(=O)[C@H](O)C3=C(C)[C@@H](OC(=O)[C@H](O)[C@@H](NC(=O)OC(C)(C)C)c4ccccc4)C[C@](O)([C@@H](OC(=O)c4ccccc4)[C@H]21)C3(C)C | 130% (inactive) | 40.7% (inactive) | -79.6% (inactive) | 98.8% | 19.2% | -4.03% (inactive) | -2.33% (inactive) |  |
| COc1ccc(C(=O)Nc2ccc(Cl)c(Cl)c2)c(OC)n1 | 93% (inactive) | 83.2% (inactive) | -7.11% (inactive) | 47.6% | 40.5% | -8.53% (inactive) | -4.36% (inactive) |  |
| CC(C)(C)c1ccc(C(O)CCCN2CCC(C(O)(c3ccccc3)c3ccccc3)CC2)cc1 (stereo not drawn) | 91% (inactive) | 1.7% (active) | 0.38% (inactive) | 1.16% | 1.54% | -1.95% (inactive) | -1% (inactive) |  |
| CCOC(=O)c1[nH]c(CSc2nnc(-c3ccc(OC)cc3)o2)c(C(=O)OCC)c1C | 56% (inactive) | 72.3% (inactive) | 0.61% (inactive) | 37.4% | 38% | -3.24% (inactive) | -4.36% (inactive) |  |
| N=c1c(C(=O)NCc2ccccc2)cc2c(=O)n3ccccc3nc2n1Cc1ccco1 | 93% (inactive) | 79.2% (inactive) | -13.5% (inactive) | 65.5% | 52.1% | -4.25% (inactive) | 0.32% (inactive) |  |
| COc1ccc(CCn2c(=N)c(C(=O)NCc3ccco3)cc3c(=O)n4ccccc4nc32)cc1 | 73% (inactive) | 57.9% (inactive) | -8.4% (inactive) | 64.5% | 56.1% | -6.76% (inactive) | -8.33% (inactive) |  |
| Cc1cc(C(=O)CSc2nc3ccccc3n2CCC#N)c(C)n1Cc1cccs1 | 58% (inactive) | 110% (inactive) | -1.21% (inactive) | 32.9% | 31.7% | -5.41% (inactive) | -3.09% (inactive) |  |
| CCCCCC(=O)O[C@]1(C(C)=O)CC[C@H]2[C@@H]3CCC4=CC(=O)CC[C@]4(C)[C@H]3CC[C@@]21C | 93% (inactive) | 4.16% (active) | 20.6% (inactive) | 2.59% | 23.1% | 5.84% (inactive) | -2% (inactive) |  |
| CCOC(=O)C1CCN(CC(=O)Nc2c(C(=O)OC)[nH]c3ccc(Cl)cc23)CC1 | 103% (inactive) | 65.5% (inactive) | 34.9% (inactive) | 23.5% | 58.4% | -4.4% (inactive) | 3.09% (inactive) |  |
| CN(C)CCCN1c2ccccc2Sc2ccc(Cl)cc21 | 71% (inactive) | 2.62% (active) | -26.7% (inactive) | 28.3% | 1.67% | -0.91% (inactive) | 7.17% (inactive) |  |
| O=C(CSc1nc2cc(S(=O)(=O)N3CCOCC3)ccc2o1)NC1CCCc2ccccc21 (stereo not drawn) | 61% (inactive) | 84.7% (inactive) | -4.17% (inactive) | 74.4% | 70.2% | -3.6% (inactive) | -5.82% (inactive) |  |
| CC[C@]1(O)CC2CN(CCc3c([nH]c4ccccc34)[C@@](C(=O)OC)(c3cc4c(cc3OC)N(C=O)[C@H]3[C@@](O)(C(=O)OC)[C@H](OC(C)=O)[C@]5(CC)C=CCN6CC[C@]43[C@@H]65)C2)C1 (stereo partly drawn) | 104% (inactive) | 34.6% (inactive) | -27% (inactive) | 53.5% | 26.5% | -0.91% (inactive) | -3.67% (inactive) |  |
| CCCSc1ccc2nc(NC(=O)OC)[nH]c2c1 | 95% (inactive) | 43.2% (inactive) | -28.6% (inactive) | 48.9% | 20.3% | -1.56% (inactive) | 0.17% (inactive) |  |

| Compound | viability [1] | viability [2] | differential viability (reversal) ([3]; H69AR cells + 2 uM doxorubicin) | viability [3, 7] | viability [3, 8] | inhibition [4] | inhibition [5] | viability [6] |
| --- | --- | --- | --- | --- | --- | --- | --- | --- |
| C(=C\c1ccccc1)/CSc1nnc(-c2ccccn2)n1Cc1ccco1 | 84% (inactive) |  | -46.8% (inactive) | 68.2% | 21.4% | -6.53% (inactive) | -0.16% (inactive) | 21.4% (active) |
| CCC(=O)Oc1ccc(C(CC)C(CC)c2ccc(OC(=O)CC)cc2)cc1 (stereo not drawn) | 112% (inactive) |  | -16.4% (inactive) | 102% | 85.8% | -5.32% (inactive) | -1.33% (inactive) | 85.8% (inactive) |
| Fc1ccc(C(c2ccc(F)cc2)N2CCN(C/C=C/c3ccccc3)CC2)cc1 | 89% (inactive) |  | -5.65% (inactive) | 82.3% | 76.7% | 3.38% (inactive) | -1.17% (inactive) | 76.7% (inactive) |
| CCCCC[C@H](O)/C=C/[C@H]1C=CC(=O)[C@@H]1C/C=C\CCCC(=O)O | 111% (inactive) |  | 9.76% (inactive) | 57.6% | 67.4% | -2.99% (inactive) | -0.5% (inactive) | 67.4% (inactive) |
| O=C(Nc1ccc2oc(Cc3ccc(Cl)cc3)nc2c1)c1cccnc1 | 103% (inactive) |  | -41.5% (inactive) | 79.4% | 37.9% | -1.73% (inactive) | -0.55% (inactive) | 37.9% (active) |
| N#Cc1ccccc1Cn1c(=O)n(Cc2ccc(C(=O)NCc3ccco3)cc2)c(=O)c2ccccc21 | 73% (inactive) |  | -8.33% (inactive) | 19.4% | 11% | -1.82% (inactive) | -7.21% (inactive) | 11% (active) |
| CCN(CC)S(=O)(=O)c1ccc2[nH]cc(C(=O)NCCC3=CCCCC3)c(=O)c2c1 | 138% (inactive) |  | -40.9% (inactive) | 44.3% | 3.36% | -6.4% (inactive) | -0.65% (inactive) | 3.36% (active) |
| COC(=O)c1ccccc1NC(=O)Cn1c(-c2nonc2N)nc2ccccc21 | 70.5% (inactive) |  | -10.4% (inactive) | 26.1% | 15.7% | 1.07% (inactive) | -4.84% (inactive) | 15.7% (active) |
| CN1CCN(C2=Nc3cc(Cl)ccc3Nc3ccccc32)CC1 | 94% (inactive) |  | 17% (inactive) | 51% | 68% | 1.82% (inactive) | 3.67% (inactive) | 68% (inactive) |
| CO[C@H]1C[C@@H]2CC[C@@H](C)[C@@](O)(O2)C(=O)C(=O)N2CCCC[C@H]2C(=O)O[C@H]([C@H](C)C[C@@H]2CC[C@@H](O)[C@H](OC)C2)CC(=O)[C@H](C)C=C(C)[C@@H](O)[C@@H](OC)C(=O)[C@H](C)C[C@H](C)C=CC=CC=C1C | 113% (inactive) |  | 1.46% (inactive) | 65.7% | 67.1% | 93.6% (active) | 82.2% (active) | 67.1% (inactive) |
| Oc1ccc(/C=C/c2cc(O)cc(O)c2)cc1 | 115% (inactive) |  | -11.7% (inactive) | 88.6% | 76.9% | 0.13% (inactive) | -5.17% (inactive) | 76.9% (inactive) |
| O=C(O)c1cc(O)c2c(c1)C(=O)c1cccc(O)c1C2=O | 87% (inactive) |  | -14.5% (inactive) | 91.4% | 76.9% | -4.42% (inactive) | 1.83% (inactive) | 76.9% (inactive) |
| Cc1nnc(NCc2n[nH]c(=O)c3ccccc23)c2ccccc12 | 72% (inactive) |  | -14.8% (inactive) | 81.9% | 67.1% | -3.38% (inactive) | 1.64% (inactive) | 67.1% (inactive) |
| COC(=O)c1ccccc1NC(=O)c1ccc(-c2ccccc2F)o1 | 89% (inactive) |  | 7.71% (inactive) | 53.2% | 60.9% | -8.36% (inactive) | -2.74% (inactive) |  |
| Clc1ccc(C2=Nn3c(nnc3-c3n[nH]c4c3CCC4)SC2)cc1Cl | 102% (inactive) |  | -12.1% (inactive) | 21.1% | 9% | -6.58% (inactive) | 6.77% (inactive) | 9% (active) |
| CCc1nnc(NC(=O)c2ccc(S(=O)(=O)N(CC(C)C)CC(C)C)cc2)o1 | 77% (inactive) |  | -28.4% (inactive) | 61.4% | 32.9% | 3.9% (inactive) | 0.66% (inactive) | 32.9% (active) |
| COc1ccc(Br)cc1-c1noc(-c2ccccc2)n1 | 99% (inactive) |  | -0.585% (inactive) | 79.1% | 78.5% | -3.87% (inactive) | -4.36% (inactive) | 78.5% (inactive) |
| COc1cc2nc(N3CCN(C(=O)C4COc5ccccc5O4)CC3)nc(N)c2cc1OC (stereo not drawn) | 59% (inactive) |  | -15.4% (inactive) | 23.7% | 8.23% | -0.65% (inactive) | 6.83% (inactive) |  |
| C(=C\c1ccccc1)/CN1CCN(C(c2ccccc2)c2ccccc2)CC1 | 90% (inactive) |  | -2.73% (inactive) | 73.7% | 71% | 1.43% (inactive) | -3% (inactive) | 71% (inactive) |
